In the supplement of paper PMC10849652:
Of roughly 7,900 targets only a part is listed; those with a hit were picked by preference. About 0.6% of all pairs of compound and target were hits. Unmarked numbers belong to inactive results.

Assays:
Experiment in all cases: log2 fold change, soluble protein after heating vs DMSO (PISA); higher = thermal stabilisation; K562 cells, 10 uM, 30 min; active = over 0.2 and 3.5 SD of the protein, either way, in both replicates (recomputed)
[1] = compound: NC(=O)Nc1cc(-c2cccc(F)c2)sc1C(=O)N[C@H]1CCCNC1
Method in brief: (§1)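 Soluble protein was quantified by TMTpro 16plex LC-MS/MS after channel sums were equalised. It was obtained as the supernatant after 21,000xg for 90 min from pooled aliquots of K562 cells (2×10^6 cells/mL, 10 μM compound, 30 min) heated for 3 min across 48°C-58°C and extracted in PBS with 0.5% NP-40 at 4°C. Thermal stability values are relative to control samples and come from duplicates. They are given as log2 fold changes.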

[2] = compound: NC1(c2ccc(-c3nc4ccn5c(=O)[nH]nc5c4cc3-c3ccccc3)cc2)CCC1
Method in brief: as §1

[3] = compound: NCC(=O)Nc1ccc(-n2nc(C(F)(F)F)cc2-c2ccc3c(ccc4ccccc43)c2)cc1
Method in brief: as §1

entinostat = compound: Nc1ccccc1NC(=O)c1ccc(CNC(=O)OCc2cccnc2)cc1 [entinostat]
Method in brief: as §1

vorinostat = compound: O=C(CCCCCCC(=O)Nc1ccccc1)NO [vorinostat]
Method in brief: as §1

citarinostat = compound: O=C(CCCCCCNC(=O)c1cnc(N(c2ccccc2)c2ccccc2Cl)nc1)NO [citarinostat]
Method in brief: as §1

silmitasertib = compound: O=C(O)c1ccc2c(c1)nc(Nc1cccc(Cl)c1)c1ccncc12 [silmitasertib]
Method in brief: as §1

[4] = compound: O=C1NC(=O)C(c2cnc3ccccn23)=C1c1cn2c3c(cc(F)cc13)CN(C(=O)N1CCCCC1)CC2
Method in brief: as §1

[5] = compound: c1cc(OCCN2CCCCC2)cc(-c2n[nH]c3ccc(-c4nnc[nH]4)cc23)c1
Method in brief: as §1

[6] = compound: NC(=O)c1cnc(N[C@@H]2CCCC[C@@H]2N)nc1Nc1cccc(-n2nccn2)c1
Method in brief: as §1

Sequence of UniProt Q13227 (Q13227 whole entry, looked up): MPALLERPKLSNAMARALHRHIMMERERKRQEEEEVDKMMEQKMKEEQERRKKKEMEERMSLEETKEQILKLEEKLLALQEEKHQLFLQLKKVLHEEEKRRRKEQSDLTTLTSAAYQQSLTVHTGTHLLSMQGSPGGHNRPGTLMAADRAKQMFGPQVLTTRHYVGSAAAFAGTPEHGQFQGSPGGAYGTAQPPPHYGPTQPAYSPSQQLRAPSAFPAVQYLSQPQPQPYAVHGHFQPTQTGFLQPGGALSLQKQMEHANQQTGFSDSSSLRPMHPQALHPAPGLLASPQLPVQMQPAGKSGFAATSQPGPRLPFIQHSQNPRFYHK
Sequence of UniProt Q9UJY4 (Q9UJY4 whole entry, looked up): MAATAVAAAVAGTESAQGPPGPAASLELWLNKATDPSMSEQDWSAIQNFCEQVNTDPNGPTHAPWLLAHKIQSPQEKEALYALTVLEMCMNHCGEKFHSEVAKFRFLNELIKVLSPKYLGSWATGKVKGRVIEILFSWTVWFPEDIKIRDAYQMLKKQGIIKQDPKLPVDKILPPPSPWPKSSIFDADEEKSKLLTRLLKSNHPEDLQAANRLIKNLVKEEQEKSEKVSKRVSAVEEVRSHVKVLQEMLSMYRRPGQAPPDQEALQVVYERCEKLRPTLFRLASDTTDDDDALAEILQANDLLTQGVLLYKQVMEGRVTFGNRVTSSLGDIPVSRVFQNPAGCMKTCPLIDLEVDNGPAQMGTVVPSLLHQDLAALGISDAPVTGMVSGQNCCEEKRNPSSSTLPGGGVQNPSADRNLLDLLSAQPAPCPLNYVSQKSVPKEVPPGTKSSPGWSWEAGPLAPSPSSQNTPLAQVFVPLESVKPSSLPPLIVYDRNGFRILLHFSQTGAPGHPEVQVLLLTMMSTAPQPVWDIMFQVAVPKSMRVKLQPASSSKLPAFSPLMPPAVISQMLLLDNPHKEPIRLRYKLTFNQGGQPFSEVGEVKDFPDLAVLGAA
Sequence of UniProt Q8IVP5 (Q8IVP5 whole entry, looked up): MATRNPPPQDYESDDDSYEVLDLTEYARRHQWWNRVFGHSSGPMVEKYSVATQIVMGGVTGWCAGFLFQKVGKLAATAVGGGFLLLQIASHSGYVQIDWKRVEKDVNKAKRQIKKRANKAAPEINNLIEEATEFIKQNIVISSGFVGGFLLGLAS
Sequence of UniProt Q7Z4Q2 (Q7Z4Q2 whole entry, looked up): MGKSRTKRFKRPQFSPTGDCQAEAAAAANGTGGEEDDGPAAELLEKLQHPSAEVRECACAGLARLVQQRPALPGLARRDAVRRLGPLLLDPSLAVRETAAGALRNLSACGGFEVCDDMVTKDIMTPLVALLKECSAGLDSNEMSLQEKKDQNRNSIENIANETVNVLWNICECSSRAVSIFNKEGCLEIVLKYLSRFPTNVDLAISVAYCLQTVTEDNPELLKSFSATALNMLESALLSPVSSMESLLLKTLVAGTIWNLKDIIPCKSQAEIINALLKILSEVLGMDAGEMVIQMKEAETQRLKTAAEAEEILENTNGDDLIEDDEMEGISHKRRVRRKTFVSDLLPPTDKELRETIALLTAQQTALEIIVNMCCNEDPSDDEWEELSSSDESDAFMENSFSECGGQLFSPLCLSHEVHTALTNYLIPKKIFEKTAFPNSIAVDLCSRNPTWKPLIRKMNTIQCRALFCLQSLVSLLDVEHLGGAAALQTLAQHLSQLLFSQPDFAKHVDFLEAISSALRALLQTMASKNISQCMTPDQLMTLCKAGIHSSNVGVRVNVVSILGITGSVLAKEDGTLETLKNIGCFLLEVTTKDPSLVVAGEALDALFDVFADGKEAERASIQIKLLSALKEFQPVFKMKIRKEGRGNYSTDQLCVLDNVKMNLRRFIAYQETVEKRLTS
Sequence of UniProt I6L899 (I6L899 whole entry, looked up): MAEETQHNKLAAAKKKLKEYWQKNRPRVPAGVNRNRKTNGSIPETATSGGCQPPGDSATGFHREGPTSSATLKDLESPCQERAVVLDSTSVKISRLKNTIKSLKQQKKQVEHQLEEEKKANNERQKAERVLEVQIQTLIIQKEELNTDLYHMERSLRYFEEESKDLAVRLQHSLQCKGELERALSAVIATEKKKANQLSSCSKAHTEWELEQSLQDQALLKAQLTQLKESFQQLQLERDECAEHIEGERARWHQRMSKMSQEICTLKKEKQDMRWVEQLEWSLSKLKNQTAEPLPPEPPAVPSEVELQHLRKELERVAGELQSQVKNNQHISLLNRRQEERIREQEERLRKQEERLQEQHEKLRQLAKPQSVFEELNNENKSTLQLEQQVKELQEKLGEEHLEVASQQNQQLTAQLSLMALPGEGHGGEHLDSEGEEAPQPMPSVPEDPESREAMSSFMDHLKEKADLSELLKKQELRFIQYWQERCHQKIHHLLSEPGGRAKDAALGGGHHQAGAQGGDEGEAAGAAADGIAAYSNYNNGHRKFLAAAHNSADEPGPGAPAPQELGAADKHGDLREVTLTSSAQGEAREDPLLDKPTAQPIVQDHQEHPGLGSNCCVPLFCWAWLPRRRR
Sequence of UniProt P54652 (P54652 whole entry, looked up): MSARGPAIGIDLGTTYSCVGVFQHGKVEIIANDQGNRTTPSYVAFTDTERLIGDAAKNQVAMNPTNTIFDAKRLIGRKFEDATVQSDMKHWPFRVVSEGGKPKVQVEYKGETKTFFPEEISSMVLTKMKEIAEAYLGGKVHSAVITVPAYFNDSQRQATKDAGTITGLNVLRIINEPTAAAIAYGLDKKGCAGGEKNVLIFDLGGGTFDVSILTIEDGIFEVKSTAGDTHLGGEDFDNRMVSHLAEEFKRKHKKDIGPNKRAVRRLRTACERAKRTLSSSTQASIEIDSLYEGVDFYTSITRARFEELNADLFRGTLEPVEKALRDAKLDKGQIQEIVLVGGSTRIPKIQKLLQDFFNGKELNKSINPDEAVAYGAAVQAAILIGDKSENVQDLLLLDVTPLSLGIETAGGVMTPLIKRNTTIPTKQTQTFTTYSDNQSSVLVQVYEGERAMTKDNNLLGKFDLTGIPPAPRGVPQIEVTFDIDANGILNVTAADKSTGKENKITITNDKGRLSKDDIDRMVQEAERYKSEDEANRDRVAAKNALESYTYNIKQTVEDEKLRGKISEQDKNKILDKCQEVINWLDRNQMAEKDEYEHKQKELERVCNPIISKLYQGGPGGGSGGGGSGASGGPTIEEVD
Sequence of UniProt A6NDN3 (A6NDN3 whole entry, looked up): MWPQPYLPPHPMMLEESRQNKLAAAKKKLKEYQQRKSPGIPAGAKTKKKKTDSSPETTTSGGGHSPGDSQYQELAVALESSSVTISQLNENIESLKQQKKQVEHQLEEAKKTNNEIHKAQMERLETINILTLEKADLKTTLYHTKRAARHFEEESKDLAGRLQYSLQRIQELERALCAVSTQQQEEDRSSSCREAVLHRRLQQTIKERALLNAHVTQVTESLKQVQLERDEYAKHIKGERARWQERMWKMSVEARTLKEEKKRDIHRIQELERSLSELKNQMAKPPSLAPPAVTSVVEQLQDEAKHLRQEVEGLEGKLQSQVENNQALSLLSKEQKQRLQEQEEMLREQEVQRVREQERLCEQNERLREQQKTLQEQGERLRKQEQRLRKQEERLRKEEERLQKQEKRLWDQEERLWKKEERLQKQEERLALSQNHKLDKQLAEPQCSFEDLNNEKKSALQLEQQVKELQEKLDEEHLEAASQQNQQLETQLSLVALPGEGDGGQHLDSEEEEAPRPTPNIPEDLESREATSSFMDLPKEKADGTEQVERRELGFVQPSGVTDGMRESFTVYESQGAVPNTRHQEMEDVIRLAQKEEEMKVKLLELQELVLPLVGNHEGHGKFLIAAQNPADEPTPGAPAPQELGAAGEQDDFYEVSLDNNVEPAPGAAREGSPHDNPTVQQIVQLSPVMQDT
Sequence of UniProt Q53R41 (Q53R41 whole entry, looked up): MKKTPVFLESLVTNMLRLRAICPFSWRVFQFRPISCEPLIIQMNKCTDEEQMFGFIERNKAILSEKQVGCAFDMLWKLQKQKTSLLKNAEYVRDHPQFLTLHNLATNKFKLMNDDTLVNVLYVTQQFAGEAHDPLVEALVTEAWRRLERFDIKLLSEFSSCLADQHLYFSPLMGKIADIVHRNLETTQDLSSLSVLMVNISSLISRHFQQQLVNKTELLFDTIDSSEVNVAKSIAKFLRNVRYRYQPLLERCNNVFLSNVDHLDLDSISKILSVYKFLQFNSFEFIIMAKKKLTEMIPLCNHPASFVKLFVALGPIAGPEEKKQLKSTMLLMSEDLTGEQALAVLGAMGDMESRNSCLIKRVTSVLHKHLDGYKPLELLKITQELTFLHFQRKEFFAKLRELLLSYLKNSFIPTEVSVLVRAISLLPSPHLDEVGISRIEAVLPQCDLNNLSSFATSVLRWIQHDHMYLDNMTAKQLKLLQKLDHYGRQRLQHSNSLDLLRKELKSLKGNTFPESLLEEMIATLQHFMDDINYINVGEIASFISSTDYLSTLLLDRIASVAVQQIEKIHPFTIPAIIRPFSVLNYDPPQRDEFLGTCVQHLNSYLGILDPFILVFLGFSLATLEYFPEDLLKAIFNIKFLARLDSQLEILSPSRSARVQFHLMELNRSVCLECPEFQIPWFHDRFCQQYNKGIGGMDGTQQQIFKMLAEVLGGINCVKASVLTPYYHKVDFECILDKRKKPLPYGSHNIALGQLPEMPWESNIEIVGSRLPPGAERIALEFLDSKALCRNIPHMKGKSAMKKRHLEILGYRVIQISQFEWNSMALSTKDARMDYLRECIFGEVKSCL
Sequence of UniProt Q9Y248 (Q9Y248 whole entry, looked up): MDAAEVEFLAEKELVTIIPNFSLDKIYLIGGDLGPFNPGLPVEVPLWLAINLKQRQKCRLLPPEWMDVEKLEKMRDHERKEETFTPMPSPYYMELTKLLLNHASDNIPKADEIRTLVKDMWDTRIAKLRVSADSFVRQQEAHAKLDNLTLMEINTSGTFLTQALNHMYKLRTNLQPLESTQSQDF
Sequence of UniProt Q01628 (Q01628 whole entry, looked up): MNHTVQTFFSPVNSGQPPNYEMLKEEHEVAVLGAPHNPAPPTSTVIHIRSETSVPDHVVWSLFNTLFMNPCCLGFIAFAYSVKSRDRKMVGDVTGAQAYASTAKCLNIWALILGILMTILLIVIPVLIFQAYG

| Target | log2 fold change [1] | log2 fold change [2] | log2 fold change [3] | log2 fold change (entinostat) | log2 fold change (vorinostat) | log2 fold change (citarinostat) | log2 fold change (silmitasertib) | log2 fold change [4] | log2 fold change [5] | log2 fold change [6] |
| --- | --- | --- | --- | --- | --- | --- | --- | --- | --- | --- |
| GINS2 (UniProt Q9Y248) | -0.086 | -0.024 | 0.022 | 0.533 (active) | -0.01 | 0.028 | -0.031 | -0.163 | -0.026 | – |
| H3-3A (UniProt P84243) | 0.072 | -0.095 | -0.096 | 0.104 | – | 0.157 | -0.046 | – | 0.028 | – |
| FAT1 (UniProt Q14517) | -0.018 | 0 | -0.075 | 0.015 | -0.04 | – | 0.176 | -0.051 | – | – |
| FBXO9 (UniProt Q9UK97) | – | -0.079 | -0.112 | – | 0.109 | 0.157 | 0.132 | – | 0.054 | – |
| HBZ, A0A494C057 | – | -0.022 | – | – | – | -0.197 | 0.005 | – | 0.876 | – |
| GOLGA6B (UniProt A6NDN3) | 0.048 | -0.054 | 0.001 | 0.007 | 0.114 | – | 0.022 | 0.051 | – | – |
| GGA2 (UniProt Q9UJY4) | 0.02 | -0.208 | 0.01 | 0.032 | – | 0.042 | 0.033 | 0.152 | -0.034 | -0.02 |
| FGG (UniProt P02679) | – | – | – | – | -0.001 | – | – | – | – | – |
| GOLGA8R (UniProt I6L899) | – | – | 0.02 | – | 0.073 | 0.09 | – | – | 0.006 | -0.1 |
| IGF2 isoform 3 (UniProt P01344) | – | – | -0.004 | – | – | – | – | – | – | – |
| FCF1 (UniProt Q9Y324) | 0.244 | 0.097 | 0.36 | 0 | -0.045 | -0.137 | 0.099 | 0.349 | -0.375 | – |
| GPNMB (UniProt Q14956) | – | – | – | – | – | -0.125 | – | -0.015 | 0.727 | – |
| IDH3A isoform 2 (UniProt P50213) | – | – | – | – | – | – | – | – | – | -0.06 |
| FAT2 (UniProt Q9NYQ8) | – | -0.334 | -0.134 | – | 0.068 | -0.045 | -0.063 | -0.06 | -0.06 | – |
| FUNDC1 (UniProt Q8IVP5) | -0.058 | -0.104 | – | 0.01 | – | – | 0.055 | – | – | – |
| FASTKD1 (UniProt Q53R41) | 0.046 | – | 0.033 | -0.019 | 0.018 | -0.055 | – | -0.12 | 0.046 | -0.014 |
| GSE1 (UniProt Q14687) | – | – | -0.044 | – | – | – | – | – | – | – |
| GBE1 (UniProt Q04446) | – | -0.214 | -0.07 | – | – | 0.09 | 0.031 | -0.049 | -0.057 | -0.11 |
| HNRNPUL1 (UniProt M0R247) | -0.056 | – | – | -0.352 | – | -0.227 | – | – | -0.014 | -0.629 |
| HEATR3 (UniProt Q7Z4Q2) | 0 | -0.248 | -0.103 | 0.052 | -0.017 | 0.075 | 0.02 | -0.051 | 0.047 | – |
| GREB1 (UniProt Q4ZG55) | 0.029 | – | -0.002 | 0.012 | – | – | – | 0.036 | – | -0.103 |
| IFITM3 (UniProt Q01628) | -0.074 | -0.089 | 0.14 | 0.008 | – | 0.232 | -0.111 | 0.072 | -0.164 | 0.1 |
| GPS2 (UniProt Q13227) | 0.041 | 0.079 | -0.106 | -0.015 | – | -0.023 | 0.031 | -0.005 | -0.092 | – |
| HSPA2 (UniProt P54652) | -0.015 | -0.071 | – | -0.039 | – | – | 0.006 | – | – | 0.076 |
| HDAC2 (UniProt Q92769) | -0.01 | -0.013 | -0.039 | – | – | 1.04 (active) | 0.04 | -0.021 | -0.041 | -0.037 |
| FMR1 (UniProt Q06787) | 0.086 | 0.836 (active) | – | -0.106 | -0.137 | 0.101 | 0.058 | – | -0.146 | – |
| GSTT1 (UniProt P30711) | – | 0.03 | 0.08 | – | -0.022 | -0.018 | -0.074 | 0.019 | -0.012 | 0.012 |
| HDAC7 isoform 5 (UniProt Q8WUI4) | 0.009 | 0.188 | -0.036 | – | 0.027 | 0.032 | 0.021 | 0.032 | -0.163 | 0.123 |
